Assay [1] in a line: HepG2 liver cancer cell viability effects, profiling panel, resazurin fluorescence, 24 h, PK04 Diversity Set (AID 1172). Also: test concentration not given here. The conditions noted are these: higher = more signal.
Assay [2] can be described thus: basal S. cerevisiae growth modulation, no modifier, primary screen, OD600, strain BY4716, 24 h, basal condition (AID 1173). The conditions noted are these: OD600, 24 h, higher = more signal, called active from +8 up or from −8 down.
Assay [3] in a line: MM1S myeloma cell viability, profiling panel, resazurin fluorescence, basal, 24 h, PK04 Diversity Set (AID 1174). Also: test concentration not given here. The conditions noted are these: higher = more signal, called active from +8 up or from −8 down.
Assay [4] addresses Dihydroorotate dehydrogenase (quinone), mitochondrial (Plasmodium falciparum (isolate 3D7)) (UniProt Q08210). As to the kind of experiment: PfDHODH enzyme inhibitors, primary screen, biochemical, C-terminal His tag, absorbance 600 nm (AID 1175).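 Also: recombinant parasite enzyme with a five histidine tag at its C terminus; test concentration not given here.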 Conditions: DCIP absorbance 600 nm, higher = more signal, called active from +8 up or from −8 down.
A short description of assay [5]: P. aeruginosa biofilm formation inhibitors, primary screen, strain PAO1, LB-PBS medium, absorbance 600 nm (AID 1176). Also: test concentration not given here. Conditions: P. aeruginosa PAO1 growth/biofilm, A600, 12 h; higher = more signal.
The nature of assay [6]: S. cerevisiae RM11-1a growth modifiers, primary screen, strain RM11-1a, OD600, basal, 24 h (AID 1177).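 Also: cultures grown under basal conditions with no added stressor; test concentration not given here.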 The conditions noted are these: OD600, 24 h, higher = more signal, called active from +8 up or from −8 down.
Assay [7] in a line: E. coli acrAB mutant growth effects, primary screen, E. coli filamentation inducers, strain DRC39, OD650, 24 h (AID 1178).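 Also: growth measured as culture turbidity by optical density at 650 nm; test concentration not given here.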 The conditions noted are these: higher = more signal, called active from +8 up or from −8 down.
Assay [8] can be described thus: E. coli acrAB mutant growth effects, primary screen, E. coli filamentation inducers, strain DRC39, OD650, 48 h (AID 1179).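 Also: screen aims at cell division blockers that make cells filament.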 The conditions noted are these: E. coli DRC39 delta-acrAB growth, higher = more signal, called active from +8 up or from −8 down.
A short description of assay [9]: RPMI8226 myeloma cell viability, profiling panel, resazurin fluorescence, basal, 24 h, PK04 Diversity Set (AID 1180).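 Also: RPMI8826 multiple myeloma cell line at 5000 cells per well; test concentration not given here.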 The conditions noted are these: higher = more signal. (In general: Alamar Blue is a resazurin reagent that responds to reducing activity.)
Assay [10] concerns the target E3 ubiquitin-protein ligase XIAP (Homo sapiens) (UniProt P98170). Kind of assay: XIAP binders, primary screen, biophysical, small-molecule microarray, fluorescence 635 nm (AID 1181).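 Also: score merges 667 nm emission and signal to noise over triplicate slides.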 The conditions noted are these: small-molecule microarray binding, higher = more signal.

Data on 13 compounds can be found in PubChem BioAssay.

SMILES strings stand for the structures. Calls of active or inactive are those of the source. Unless noted, no rule for the calls is given here.

Chain of E3 ubiquitin-protein ligase XIAP (Homo sapiens) (P98170 whole entry, looked up): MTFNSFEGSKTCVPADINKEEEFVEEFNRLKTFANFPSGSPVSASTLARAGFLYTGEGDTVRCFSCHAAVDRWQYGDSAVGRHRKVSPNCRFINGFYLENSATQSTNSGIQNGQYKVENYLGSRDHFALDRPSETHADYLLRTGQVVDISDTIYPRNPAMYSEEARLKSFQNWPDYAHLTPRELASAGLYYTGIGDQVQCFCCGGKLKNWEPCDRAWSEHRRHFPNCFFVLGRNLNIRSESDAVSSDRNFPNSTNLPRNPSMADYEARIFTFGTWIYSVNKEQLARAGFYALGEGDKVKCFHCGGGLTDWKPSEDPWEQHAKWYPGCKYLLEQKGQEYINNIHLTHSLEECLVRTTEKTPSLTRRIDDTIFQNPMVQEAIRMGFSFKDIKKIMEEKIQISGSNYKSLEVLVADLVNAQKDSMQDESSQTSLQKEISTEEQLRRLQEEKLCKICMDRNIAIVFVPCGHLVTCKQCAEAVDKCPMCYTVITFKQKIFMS
Chain of Dihydroorotate dehydrogenase (quinone), mitochondrial (Plasmodium falciparum (isolate 3D7)) (Q08210 whole entry, looked up): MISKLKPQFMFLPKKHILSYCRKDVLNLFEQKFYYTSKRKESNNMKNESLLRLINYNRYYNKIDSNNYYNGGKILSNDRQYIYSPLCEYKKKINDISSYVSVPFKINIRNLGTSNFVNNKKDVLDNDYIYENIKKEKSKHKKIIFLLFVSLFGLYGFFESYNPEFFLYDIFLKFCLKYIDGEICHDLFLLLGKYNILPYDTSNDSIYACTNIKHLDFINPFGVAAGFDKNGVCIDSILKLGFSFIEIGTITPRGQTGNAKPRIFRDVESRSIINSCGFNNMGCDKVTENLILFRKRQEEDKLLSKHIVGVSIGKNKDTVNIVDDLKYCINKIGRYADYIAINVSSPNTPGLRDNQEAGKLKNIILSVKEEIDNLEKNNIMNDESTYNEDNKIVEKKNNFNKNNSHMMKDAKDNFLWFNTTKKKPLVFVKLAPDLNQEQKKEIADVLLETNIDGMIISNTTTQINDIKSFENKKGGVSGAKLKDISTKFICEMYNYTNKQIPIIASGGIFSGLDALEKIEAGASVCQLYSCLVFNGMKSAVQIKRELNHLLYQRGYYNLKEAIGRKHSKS

On to `Cc1ccc(N2C(=O)c3ccccc3[C@@H](C(=O)NCC(C)C)[C@@H]2c2ccc(CO)cc2)nc1`, for which the z-score was -0.324 in assay [1]; 0.0089 (inactive) in [2]; 0.439 (inactive) in assay [3]; 0.348 (inactive) in assay [5]; -0.746 (inactive) in assay [6]; 0.483 (inactive) in [7]. Also, the z-score in [8] is 0.603 (inactive); in [9], 0.68. Also, the composite z-score in assay [4] is 0.351 (inactive); in [10], -0.148.
For `C=CCOC(=O)[C@@H]1[C@H]2C(=O)O[C@H](c3ccccc3)[C@H](c3ccccc3)N2[C@H](c2ccc(OCCOC(=O)[C@H]3C[C@H]4C(=O)N[C@@H](CCCC[N+](C)(C)C)C(=O)N4[C@H]3c3cccc(OCCO)c3)cc2)[C@@]12C(=O)Nc1ccc(I)cc12`, the z-score in [1] was -0.0059; in [2], 1.68 (inactive); in assay [3] it was -1.05 (inactive); in assay [5], 3.37 (inactive); in assay [6], 1.12 (inactive); in [7] it was -0.708 (inactive). Moreover, the z-score in assay [8] was -1.23 (inactive); in assay [9], -0.521. The composite z-score is -0.483 (inactive) in assay [4] and 0.104 in assay [10].
As for `CC(C)(C)OC(=O)CC[C@]1(C(=O)NCC(O)CO)N=C(c2ccc(OCCCO)cc2)O[C@H]1c1ccccc1CN=[N+]=[N-]` (stereo not given in full), the z-score is -0.206 in assay [1]; -0.694 (inactive) in [2]; -0.918 (inactive) in assay [3]; 1.65 (inactive) in assay [5]; -0.591 (inactive) in assay [6]; -0.185 (inactive) in assay [7]. In addition, the z-score was -0.659 (inactive) in assay [8] and -0.483 in [9]. Besides, the composite z-score was -0.59 (inactive) in [4] and 0.049 in assay [10].
Turning to `O=C(NCC(O)CO)[C@@]1(Cc2ccccc2)COC(c2ccc(OCCCO)cc2)=N1` (stereo not given in full), the z-score was 0.55 in [1]; -0.339 (inactive) in [2]; -0.322 (inactive) in assay [3]; 0.385 (inactive) in assay [5]; 0.0962 (inactive) in assay [6]; 0.187 (inactive) in assay [7]. Besides, the z-score was 0.276 (inactive) in assay [8] and 0.0244 in assay [9]. Further, the composite z-score in assay [4] was -0.815 (inactive); in assay [10], -0.135.
Take `O=C(CS)NCCCCCNC(=O)[C@H]1C[C@H]2C(=O)N[C@@H](Cc3ccccc3)C(=O)N2[C@H]1c1cccc(OCCO)c1`: the z-score in [1] is 0.219; in assay [2], -0.525 (inactive); in [3] it was 0.782 (inactive); in [5] it was 0.932 (inactive); in assay [6], -0.572 (inactive); in assay [7], 1.94 (inactive). Moreover, the values for the z-score in assay [8] and in assay [9] were 1.68 (inactive) and 0.889, respectively. In addition, the composite z-score was 0.761 (inactive) in assay [4] and 0.0585 in assay [10].
Consider `COc1ccc([Si](C)(C)[C@@H]2[C@@H](CCO)O[C@]3(C(=O)N(Cc4cccc(N(C=O)c5ccccc5)c4)c4ccccc43)[C@H]2C)cc1`, for which the z-score in assay [1] was -2.41; in [2], 1.27 (inactive); in [3], -3.21 (inactive); in assay [5], -0.0818 (inactive); in [6], 4.68 (inactive); in [7], -0.818 (inactive). Further, the figures for the z-score in assay [8] and in assay [9] were -1.62 (inactive) and -2.73, respectively. Besides, the composite z-score in [4] was -0.82 (inactive); in [10], 0.0449.
With `O=C1O[C@@H](c2ccccc2)[C@@H](c2ccccc2)N2[C@@H](c3ccccc3OCCO)[C@]3(C(=O)Nc4ccc(C#CC5(O)CCCCCC5)cc43)[C@@H](C(=O)NC[C@H](O)c3ccccc3)[C@H]12`, the z-score in assay [1] was -2.02; in assay [2], 0.934 (inactive); in assay [3] it was -7.38 (inactive); in assay [5], 1.66 (inactive); in [6] it was 2.41 (inactive); in assay [7], -0.0933 (inactive). For the same compound, the z-score in assay [8] is -0.0241 (inactive); in assay [9], -7.19. The values for the composite z-score in [4] and in [10] were -0.516 (inactive) and 0.0264, respectively.
For `CC(c1ccccc1)C(O)C1C=CC2C(=O)N(c3ccccc3)C(=O)C2N1Nc1ccccc1F` (stereo not given), the z-score is 0.677 in [1]; -0.817 (inactive) in [2]; 0.0907 (inactive) in assay [3]; 0.533 (inactive) in assay [5]; -1.12 (inactive) in [6]; 0.0976 (inactive) in [7]. Further, the z-score in assay [8] was 0.669 (inactive); in assay [9] it was 1.21. The composite z-score in [4] was 0.549 (inactive); in assay [10], 0.0859.
On to `COCCOC(=O)N1C(=O)[C@@]2(c3cc(C#Cc4ccc(OC)cc4)ccc31)[C@H](C(N)=O)[C@H]1C(=O)O[C@H](c3ccccc3)[C@H](c3ccccc3)N1[C@@H]2c1ccc(O)cc1`, for which the z-score was -0.0716 in assay [1]; -0.823 (inactive) in assay [2]; 0.277 (inactive) in assay [3]; 0.886 (inactive) in [5]; -0.0047 (inactive) in [6]; -0.102 (inactive) in assay [7]. The results for the z-score in [8] and in assay [9] were 0.236 (inactive) and -0.394, respectively. Besides, the composite z-score was -0.265 (inactive) in assay [4] and 0.0849 in assay [10].
As for `CN1C(=O)C2C=CC(C(O)C=Cc3ccc([N+](=O)[O-])cc3)N(N3CCCCC3)C2C1=O` (stereo not given), the z-score in assay [1] was -0.559; in assay [2], -1.42 (inactive); in [3], -1.42 (inactive); in [5], 1.01 (inactive); in [6] it was -0.555 (inactive); in [7], -0.685 (inactive). Moreover, the z-score in [8] was -0.397 (inactive); in assay [9], -1.88. Besides, the composite z-score in assay [4] is -0.358 (inactive); in assay [10] it was 0.142.
With `C=C[C@H](C)[C@H](O)c1ccc(OCCO)cc1`, the z-score was 0.847 in assay [1]; -1.4 (inactive) in [2]; 0.867 (inactive) in assay [3]; 0.261 (inactive) in assay [5]; 0.349 (inactive) in [6]; 0.74 (inactive) in [7]. For the same compound, the z-score in [8] is 0.715 (inactive); in [9] it was -1.9. The values for the composite z-score in [4] and in assay [10] were 0.257 (inactive) and -0.115, respectively.
Take `COCCOC(=O)N1C(=O)[C@@]2(c3cc(C#CC4(O)CCCCCC4)ccc31)[C@H](c1ccc(O)cc1)N1[C@H](c3ccccc3)[C@H](c3ccccc3)OC(=O)[C@H]1[C@@H]2C(=O)N1CCc2cc(OC)c(OC)cc2C1`: the z-score in assay [1] is 2.14; in assay [2], -0.169 (inactive); in [3], 0.493 (inactive); in assay [5], -0.0242 (inactive); in assay [6], -0.592 (inactive); in assay [7], 0.351 (inactive). Besides, the z-score in [8] was -0.8 (inactive); in [9], 0.0494. Also, the composite z-score in assay [4] is -0.102 (inactive); in assay [10], -0.313.
Consider `CCN(CC)c1ccc(N2CC=CC34O[C@@H]5C=CCOC(=O)[C@@H]5[C@H]3C(=O)N(CCCCCO)[C@@H]4C2=O)cc1` (stereo not given in full), for which the z-score in [1] is 0.34; in [2], 0.0663 (inactive); in assay [3] it was 1.08 (inactive); in assay [5], -0.193 (inactive); in assay [6], -0.272 (inactive); in assay [7] it was 0.831 (inactive). Moreover, the z-score in assay [8] is 0.349 (inactive); in assay [9], 0.225. Moreover, the composite z-score in [4] was 0.618 (inactive); in assay [10], 0.532.
